Screening results (PubChem BioAssay)
An excerpt weighted towards active compounds, which were near 1.6% of everything screened.
KCNQ2 block = inhibitors of rat KCNQ2 potassium channel; O88943; CHO-K1 KCNQ2, FluxOR thallium flux, 20 min; active compounds read low; B-score at 10 µM; hit rate 1.1% among 310,000; AID 2156;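 active = fluorescence ratio B-score at most minus 3 library SDs, with starting brightness B-score within 2 library SDs, cut at about -5.5 in these data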
KCNQ2 enhance = enhances the rat KCNQ2 potassium channel. B-score at 10 µM. hit rate 0.54% among 310,000. O88943. CHO-K1 KCNQ2, FluxOR thallium flux fluorescence; active compounds read high;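 active = fluorescence ratio B-score at least 3 SD of library B-scores, with initial fluorescence B-score within 3 of them, cut at about 5.3 in these data; same plate scores as AID 2156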;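 also: B-score of peak minus minimum over baseline fluorescence ratio after K+ and Tl+ stimulus; positive B-score means potentiation of KCNQ2 with more thallium influx and brighter signal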
Kir21 confirm = confirmation of mouse Kir2.1 potassium channel inhibitors; shares compounds with KCNQ2 enhance; Kir2.1-expressing cells, FluxOR thallium flux fluorescence; active compounds read low; Tl flux remaining, % of negative control (active compounds read low), % at 10 µM; hit rate 41% among 2,300; AID 2032;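 active = Primary-screen hit whose thallium flux fell at least 3 control SD below untreated wells in both duplicates, with normal baseline fluorescence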;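 also: 0% = blank wells without stimulus and 100% = stimulated no-compound controls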
HEK293 Tl flux = counter-screen for Kir2.1 inhibitors: effect in parental HEK293 cells; hit rate 19% among 2,300; shares compounds with KCNQ2 enhance; FluxOR thallium flux fluorescence; 0% = unstimulated blank wells; FluxOR signal as % of negative control (100 = no effect), % at 10 µM;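 active = dye signal at least 3 control SD above or below untreated wells in both duplicates, raw fluorescence within 3, either direction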;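 also: percent is based on the flux ratio of peak minus minimum fluorescence over baseline F0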
CHO-K1 ctr = counter-screen for KCNQ2 potentiators: effect in parental CHO-K1 cells; shares compounds with KCNQ2 enhance; FluxOR thallium flux fluorescence; zero = vehicle mean+3SD, 100% = vehicle-minus-blank window; activity increase over 3SD of controls, % at 10 µM; hit rate 43% among 1,200; AID 2282;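 active = signal rise of at least 3 SD above the untreated control mean, in both duplicate wells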;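 also: counter screen of KCNQ2 potentiator hits so any rise reflects channel-independent effects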
KCNQ1 sel pot = selectivity of KCNQ2 potentiators: effect on human KCNQ1; CHO KCNQ1 stable, FluxOR thallium flux fluorescence; beyond 3SD, as % of vehicle-control signal; shares compounds with KCNQ2 enhance; activation over 3SD threshold, % at 10 µM; hit rate 28% among 1,200;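 active = fluorescence ratio rise of at least 3 SD of vehicle wells above their mean, in both replicate wells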;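 also: 0% = vehicle mean plus 3 SD and 100% = vehicle minus unstimulated blank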
KCNQ2 pot conf = rat KCNQ2 channel potentiator confirmation | CHO-KCNQ2 cells, FluxOR thallium flux fluorescence | potentiation, less the hit threshold, % at 10 µM | hit rate 68% among 1,200 | shares compounds with KCNQ2 enhance;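 active = fluorescence ratio rising 3 SD or more over the vehicle control mean in both replicates, plus primary screen hit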;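 also: peak minus minimum thallium fluorescence divided by baseline after K/Tl stimulus; 0% = vehicle mean plus 3 SD and 100% = vehicle minus unstimulated blank difference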
Kir2-1 sel = selectivity of KCNQ2 potentiators: effect on mouse Kir2.1. hit rate 2% among 1,200. shares compounds with KCNQ2 enhance. activity over 3SD threshold, % at 10 µM. HEK293 Kir2.1, FluxOR thallium flux fluorescence;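 active = fluorescence ratio rise of at least 3 SD above the vehicle-control mean, seen in both replicates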;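 also: 0% = vehicle mean plus 3 SD and 100% = vehicle minus no-stimulus blank window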
KCNQ2 W236L MoA = rat KCNQ2 W236L mutant potentiation by KCNQ2 potentiators; shares compounds with KCNQ2 enhance; CHO KCNQ2-W236L, automated patch clamp current; current increase over 3SD of negative controls (%), active compounds read high, % at 25 µM; hit rate 10% among 940; AID 2558;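 active = current increase at least 3 SD of the untreated controls above them in both duplicate recordings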
Target sequence (O88943 whole entry W236L, looked up): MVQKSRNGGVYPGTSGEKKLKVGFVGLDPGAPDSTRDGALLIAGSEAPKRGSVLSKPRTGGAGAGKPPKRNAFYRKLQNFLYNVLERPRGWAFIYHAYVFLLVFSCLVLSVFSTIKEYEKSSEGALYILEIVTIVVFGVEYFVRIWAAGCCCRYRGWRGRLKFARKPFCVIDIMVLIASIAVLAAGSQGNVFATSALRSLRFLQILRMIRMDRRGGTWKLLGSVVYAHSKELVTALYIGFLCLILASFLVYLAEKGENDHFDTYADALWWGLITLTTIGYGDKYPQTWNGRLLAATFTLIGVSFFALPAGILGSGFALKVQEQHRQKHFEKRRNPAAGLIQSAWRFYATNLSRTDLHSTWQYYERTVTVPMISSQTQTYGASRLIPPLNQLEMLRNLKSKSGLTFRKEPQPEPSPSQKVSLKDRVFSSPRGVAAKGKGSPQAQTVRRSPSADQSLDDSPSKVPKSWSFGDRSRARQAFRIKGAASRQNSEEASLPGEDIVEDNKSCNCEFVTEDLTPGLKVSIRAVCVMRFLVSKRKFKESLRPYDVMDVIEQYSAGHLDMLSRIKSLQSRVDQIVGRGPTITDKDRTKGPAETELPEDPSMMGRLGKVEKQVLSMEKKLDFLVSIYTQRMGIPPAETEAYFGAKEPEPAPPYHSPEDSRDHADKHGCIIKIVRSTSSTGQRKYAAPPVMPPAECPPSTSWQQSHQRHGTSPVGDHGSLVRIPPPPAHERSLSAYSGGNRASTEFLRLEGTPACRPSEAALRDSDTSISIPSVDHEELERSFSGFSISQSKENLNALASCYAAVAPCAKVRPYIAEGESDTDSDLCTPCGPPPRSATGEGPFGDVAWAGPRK
Numbers without * were called inactive; i = inactive; · = not tested or not shown.

SMILES	KCNQ2 block	KCNQ2 enhance	Kir21 confirm	HEK293 Tl flux	others
O=C(CCN1C(=O)/C(=C\c2cccc(Br)c2)SC1=S)N1CCOCC1	i	2.21	·	·
O=C(NCc1ccc2c(c1)OCO2)c1ccc(N2CCCCCC2)c([N+](=O)[O-])c1	i	2.51	·	·
COc1cc(NS(=O)(=O)c2ccc(Nc3nc(-c4ccccc4)cs3)cc2)nc(OC)n1	i	1.82	i	i
Cc1cccc(NC(=O)c2cnccn2)c1	i	0.71	·	·
COc1ccc(NS(=O)(=O)c2cn(C)cn2)cc1OC	i	·	·	·
O=C(OCC(=O)c1ccc(Cl)cc1Cl)c1cnccn1	i	·	·	·
Cc1cccc(CSc2nnc([C@@H]3CCCN3C(=O)OC(C)(C)C)o2)c1	i	·	56.5%*	i
Cc1cc(C)c(NC(=O)c2ccoc2C)c(C)c1	i	6.07*	i	i	CHO-K1 ctr=-2.6;KCNQ1 sel pot=-3.1;KCNQ2 pot conf=9.5*;Kir2-1 sel=-15.8;KCNQ2 W236L MoA=i
OC(COc1ccc2cc(Br)ccc2c1)CN1CCN(c2ccccn2)CC1 (stereo unspecified)	i	7.38*	i	i	CHO-K1 ctr=-7.4;KCNQ1 sel pot=13.9*;KCNQ2 pot conf=-11.3;Kir2-1 sel=-11.0
CCOC(=O)C1CCN(Cc2cccc(Oc3ccccc3)c2)CC1	i	·	27.0%*	i
O=C(NC(=S)NCCO)c1sc2ccccc2c1Cl	i	·	·	·
C=CCn1c(=S)[nH]c2sc3c(c2c1=O)CCC3	i	2.5	·	·
O=C(O)c1ccccc1NC(=S)NC(=O)c1sc2ccccc2c1Cl	i	0.83	·	·
CC(=O)NC(Cc1c[nH]c2ccccc12)C(=O)OCC(=O)Nc1cc(C)on1 (stereo unspecified)	i	0.63	·	·
COc1ccc(OC)c(N2CC(O)(c3ccccc3)[N+]3=C2SCCC3)c1 (stereo unspecified)	i	·	·	·
CN(C(=O)COC(=O)/C=C/c1ccc(C(F)(F)F)cc1)c1c(N)n(Cc2ccccc2)c(=O)[nH]c1=O	i	0.71	·	·
COc1ccccc1C1=NOC(Cn2c(NCCCO)nc3c2c(=O)n(C)c(=O)n3C)C1 (stereo unspecified)	i	0.64	·	·
CCn1c(SC(C)C(=O)N2CCOCC2)nc2sc(C)c(C)c2c1=O (stereo unspecified)	i	1.08	·	·
CNc1ncnc2sc(-c3ccccc3)cc12	i	0.27	·	·
Clc1ncccc1OCc1ccccc1	i	1.18	·	·
CC(C)CC(=O)Nc1ccc(C(=O)COC(=O)C2=COCCO2)cc1	i	·	·	·
Cc1c(N2C(=O)/C(=C/c3ccccc3)SC2=S)c(=O)n(-c2ccccc2)n1C	i	1.43	·	·
CCOc1cc(N2CCOCC2)c(OCC)cc1NC(=O)Cc1cccc(OC)c1	i	10.4*	i	i	CHO-K1 ctr=36.0*;KCNQ1 sel pot=14.1*;KCNQ2 pot conf=72.2*;Kir2-1 sel=-50.1;KCNQ2 W236L MoA=i
S=C(NCc1ccc(Cl)cc1Cl)NC1CCCCC1	i	3.51	·	·
Cc1cccc(OCc2nnc(SCC(=O)N3CCCC3)o2)c1	i	·	·	·
SMILES	KCNQ2 block	KCNQ2 enhance	Kir21 confirm	HEK293 Tl flux	others
COc1cccc(OC)c1C(=O)Nc1ccc(N2CCCC2)cc1	i	0.05	i	i
Cc1ccc(Cl)c(OCCCCN(C)Cc2ccccc2)c1	i	·	19.5%*	i
COc1ccccc1-n1c(CNC(=O)c2ccc(S(=O)(=O)N3CCCCC3)cc2)n[nH]c1=S	i	1.09	·	·
COc1ccc(CN2CCC(C(=O)Nc3ccc(Oc4cccnc4)cc3)CC2)c(C)c1C	i	·	·	·
C=CCCC(=O)N(C)CCO	i	·	·	·
N#Cc1ccsc1NC(=O)C1CCCN1S(=O)(=O)c1cccs1 (stereo unspecified)	i	·	·	·
Cc1cccc(Nc2nc(NCc3ccco3)c3ccccc3n2)c1	i	·	62.5%*	i
O=c1[nH]c(C(Cl)(Cl)Cl)nc2ccc3ccccc3c12	i	6.63*	i	174.5%*	CHO-K1 ctr=-18.4;KCNQ1 sel pot=38.3*;KCNQ2 pot conf=5.6*;Kir2-1 sel=-18.9;KCNQ2 W236L MoA=i
OCc1cn(-c2ccccc2)nc1-c1ccc(-c2nn(-c3ccccc3)cc2CO)cc1	i	0.53	·	·
CCC(C)c1ccc(C(C)NC(=S)NCc2ccc(F)cc2)cc1 (stereo unspecified)	i	5.16	·	·
CC(=O)NC1(C(F)(F)F)NC(=O)N(CCc2ccccc2)C1=O (stereo unspecified)	i	·	·	·
CCOc1ccccc1OCC(=O)N/N=C(\C)Cc1ccc(OC)cc1	i	0.09	·	·
Cc1ccn(S(=O)(=O)c2ccc(N3CCCC3=O)cc2)n1	i	·	·	·
O=C(COc1ccc(Cl)cc1)Nc1cc2c3c(c1)CC(=O)N3CCC2	i	1.86	·	·
Nc1nc2ccccc2n1CCOc1ccc(Br)cc1	i	·	20.5%*	129.5%*
COC(=O)c1nc(NC(=S)NC(=O)c2cccs2)sc1C	i	5.79*	i	140.5%*	CHO-K1 ctr=5.0*;KCNQ1 sel pot=-29.9;KCNQ2 pot conf=-1.6;Kir2-1 sel=-36.8;KCNQ2 W236L MoA=i
COc1ccc(CN2CCNC(=O)C2CC(=O)NCC2CCOCC2)c(F)c1 (stereo unspecified)	i	·	·	·
COc1cc(CNc2cccc(F)c2)cc(Br)c1O	i	11.2*	i	i	CHO-K1 ctr=2.4*;KCNQ1 sel pot=-8.2;KCNQ2 pot conf=-5.5;Kir2-1 sel=-22.6
Cn1c(=O)c2c(SCC(=O)Nc3nccs3)nc(C3CC3)nc2n(C)c1=O	i	0.34	·	·
CCCOC(=S)NC(=O)c1sc2ccccc2c1Cl	i	20*	i	312.5%*	CHO-K1 ctr=22.1*;KCNQ1 sel pot=-12.2;KCNQ2 pot conf=55.3*;Kir2-1 sel=-12.4;KCNQ2 W236L MoA=i
COc1ccc(C2C(C#N)=C3NC(=O)c4c(sc5c4CCCCC5)N3C3=C2C(=O)CC(C)(C)C3)cc1 (stereo unspecified)	i	13.3*	i	i	CHO-K1 ctr=69.9*;KCNQ1 sel pot=-4.4;KCNQ2 pot conf=15.2*;Kir2-1 sel=-23.0;KCNQ2 W236L MoA=i
OC(CNCc1ccc(F)cc1)(c1ccccc1)c1ccc(F)cc1 (stereo unspecified)	i	·	i	i
COc1cccc(NC(=O)c2nc(S(C)(=O)=O)ncc2Cl)c1	i	·	63.0%*	64.5%*
CC1Sc2ccc(S(=O)(=O)N3CCC(C(=O)NCc4ccccc4)CC3)cc2NC1=O (stereo unspecified)	i	1.43	·	·
Cc1ccc(C(=O)C(OC(=O)CN2C(=O)c3ccccc3C2=O)c2ccccc2)cc1C (stereo unspecified)	i	7.48*	i	i	CHO-K1 ctr=-18.6;KCNQ1 sel pot=-17.6;KCNQ2 pot conf=-2.3;Kir2-1 sel=-20.1;KCNQ2 W236L MoA=i
O=[N+]([O-])c1cccc(N/N=C/c2cc([N+](=O)[O-])ccc2O)c1	i	1.27	·	·
O=C(OCn1ncc(Br)c(Br)c1=O)c1ccccc1Cl	i	·	·	·
CC(C)Cc1nc(SCC(=O)N2CCCCC2)c2c(=O)n(C)c(=O)n(C)c2n1	i	26.8*	i	i	CHO-K1 ctr=-24.0;KCNQ1 sel pot=-4.9;KCNQ2 pot conf=121.3*;Kir2-1 sel=-15.7;KCNQ2 W236L MoA=i
